Measurements: PubChem BioAssay AID2284167 (EPA ToxCast)
Results filed as inconclusive are left out. Calls of active or inactive are those of the source. How the source made its calls: active means hit-call score of the fitted dose curve at least 0.9, where 1 is the maximum; inconclusive means response in the unintended direction; inactive means score below 0.9.

What follows are compounds tested against human Neurotensin Receptor NT1 Agonism, NTSR1 (gene 4923) (UniProt P30989) (assay: ERF_FR_GPCR_hNTSR1: Eurofins (ERF) G Protein-Coupled Receptor (GPCR) Radioligand Binding LeadHunter Assay for human Neurotensin Receptor NT1 Agonism).
Chain of human Neurotensin Receptor NT1 Agonism, NTSR1 (gene 4923) (P30989 whole entry, looked up): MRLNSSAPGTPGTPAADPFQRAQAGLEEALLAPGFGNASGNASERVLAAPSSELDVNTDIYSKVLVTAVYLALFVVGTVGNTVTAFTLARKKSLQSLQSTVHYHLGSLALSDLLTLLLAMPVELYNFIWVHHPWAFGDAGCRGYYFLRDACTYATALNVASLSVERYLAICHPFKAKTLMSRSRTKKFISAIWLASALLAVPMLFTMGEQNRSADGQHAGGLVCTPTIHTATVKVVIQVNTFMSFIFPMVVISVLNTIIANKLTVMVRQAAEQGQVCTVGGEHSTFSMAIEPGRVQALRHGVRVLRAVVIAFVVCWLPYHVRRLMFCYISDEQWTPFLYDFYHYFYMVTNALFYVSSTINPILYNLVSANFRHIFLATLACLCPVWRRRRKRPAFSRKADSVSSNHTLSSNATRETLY
Experimental: ERF_FR_GPCR_hNTSR1 is a biochemical, single-readout assay that uses extracted gene-proteins in a cell-free assay. Measurements were taken 1 hour after chemical dosing in a 96-well plate. See NT1 Human Neurotensin GPCR Binding (Agonist Radioligand) Assay, Cerep.ERF_FR_GPCR_hNTSR1 is an assay component calculated from the ERF_FR_GPCR_hNTSR1 assay. It is designed to measure radioligand binding using a type of binding reporter as detected by scintillation counting with radiometry technology.Data from the assay component ERF_FR_GPCR_hNTSR1 was analyzed at the assay endpoint, ERF_FR_GPCR_hNTSR1, in the positive analysis fitting direction relative to DMSO as the negative control and baseline of activity. Using a type of binding reporter, gain-of-signal activity can be used to understand changes in binding as they relate to gene NTSR1. To generalize the intended target to other relatable targets, this assay endpoint is annotated to the gpcr intended target family, where the subfamily is neurotensin.
Human cells are incubated for 60 minutes at 4 C with [125I]Tyr3-neurotensin ligand (0.05 nM) and neurotensin as control inhibitor. Test Sample Requirements: Minimum for 1) Screen: 60 ul of 10 mM stock -OR- 1 mg (pre-weighed) for 10 uM final testing. 2) Dose Response: 90 ul of 10 mM stock -OR- 1 mg (pre-weighed) for a top concentration at 10 uM.
With O=C(/C=C/c1ccc(O)cc1)CC(=O)/C=C/c1ccc(O)cc1 the AC50 was 2.99 µM (active).
